Screening results (PubChem BioAssay)
Only some compounds are listed: those with a hit (about 2.9% of all), similar ones and a draw of the others.
PG9 binder: binds the HIV-1 gp120 antibody PG9. TR-FRET gp120-PG9 antibody binding. inhibition, % at 6.7 µM. AID 624416. 360,000 tested, 0.43% active; in the data active means inhibition above about 8.5%
EP2 mod: modulates human prostaglandin E2 receptor EP2 signaling | induction, % at 25 µM | EP2-expressing cells, cAMP HTRF FRET, PGE2 co-stimulation | AID 940 | P43116 | 260,000 tested, 0.83% active;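 active means compounds whose cAMP rise, as percent of the full-agonist control response, exceeds 60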;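 further: rat C6 glioma line stably carrying human EP2 under a CMV promoter; the protocol text gives 20 µM as final concentration; 100% = response of wells given 1 µM PGE2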
Rev-erbA mod: modulates human Rev-erb alpha binding to DNA | Rev-erbα–FITC-DNA binding, fluorescence polarization, 90 min | activity, % at 10 µM | 370,000 tested, 0.79% active | P20393;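 active means activity above about 14%, limit read from the data; passing the limit was not always enough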;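 further: 0% = DMSO wells with 35 nM protein and 100% = DMSO wells with 750 nM protein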
Target sequence (P20393 whole entry, looked up): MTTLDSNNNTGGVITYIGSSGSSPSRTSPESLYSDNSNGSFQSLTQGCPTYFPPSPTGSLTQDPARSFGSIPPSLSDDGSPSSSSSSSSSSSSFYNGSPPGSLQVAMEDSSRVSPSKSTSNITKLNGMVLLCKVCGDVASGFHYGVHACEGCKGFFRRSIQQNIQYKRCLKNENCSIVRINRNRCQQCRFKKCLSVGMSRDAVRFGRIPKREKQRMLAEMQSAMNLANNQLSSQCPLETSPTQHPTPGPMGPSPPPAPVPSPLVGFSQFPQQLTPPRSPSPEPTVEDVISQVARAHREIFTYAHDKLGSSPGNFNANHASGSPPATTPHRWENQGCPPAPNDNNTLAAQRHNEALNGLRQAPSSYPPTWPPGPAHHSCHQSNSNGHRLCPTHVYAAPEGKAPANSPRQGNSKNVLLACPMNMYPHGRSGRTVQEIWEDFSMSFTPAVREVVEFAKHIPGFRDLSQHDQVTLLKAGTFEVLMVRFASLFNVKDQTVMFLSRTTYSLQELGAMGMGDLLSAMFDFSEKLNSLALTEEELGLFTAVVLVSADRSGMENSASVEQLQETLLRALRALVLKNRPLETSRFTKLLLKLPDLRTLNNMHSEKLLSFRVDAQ
EP2 antag: EP2 receptor (human) inhibition; P43116; C6 glioma cells expressing human EP2, cAMP TR-FRET; cells stimulated with saturating PGE2; inhibition, % at 25 µM; 260,000 tested, 0.52% active;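 active means percent inhibition above 40 after rounding to a whole number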;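 further: rat C6 glioma host cells with rolipram phosphodiesterase inhibitor present; the protocol text gives 20 µM as final concentration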
SKN-1 inh: C. elegans SKN-1 inhibition; 360,000 tested, 0.49% active; inhibition, % at 21.8 µM; AID 624304; C. elegans VP596 Pgst-4::GFP/RFP ratio, acrylamide-induced, 24 h;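 active means interference check ratio from 0.5 to 1.5 plus GFP to RFP signal ratio inhibition reaching or exceeding a fixed threshold, cut at about 30% in these data, passing the limit was not always enough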
RAM network inh: blocks the yeast RAM network | S. cerevisiae dse1pr::URA3 reporter, 5-FOA growth OD615, 2 d; analog-sensitive cbk1-as2 kinase mutant strain | inhibition, % at 50 µM | 190,000 tested, 1.8% active | AID 868;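 active means inhibition above a set limit, 3 SD over mean compound inhibition, cut at about 8.4% in these data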;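 further: 0% = DMSO-only wells with no growth and 100% = 10 µM 1-NA-PP1 full growth; inhibition rescues growth on 5-FOA so higher OD means more RAM inhibition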
RAM efflux-def: RAM network inhibition, efflux-deficient strain. 1,200 tested, under 10 active. max inhibition, %. AID 1305. S. cerevisiae efflux-deficient reporter strain, 5-FOA growth OD615, 2 days. shares compounds with RAM network inh; call rule not given here;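 further: plate controls were vehicle for no effect and reference inhibitor for full effect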
Numbers without * were called inactive; x = not tested or not shown.

SMILES	PG9 binder	EP2 mod	Rev-erbA mod	EP2 antag	SKN-1 inh	RAM network inh	RAM efflux-def
CCCCCCOC(=O)C(C#N)c1nc2ccccc2nc1N1CCCCC1 (stereo not drawn)	0	29	2	4	-12	24*	9
CS(=O)(=O)N(CC(=O)NCc1ccc2c(c1)OCO2)c1cc(Cl)ccc1Cl	x	-48	x	8	x	x	x
Cc1cccnc1C1(O)CCN(C(=O)Cc2ccccc2Cl)CC1	x	-45	x	1	x	x	x
COc1ccc(OC)c(NC(=O)COC(=O)Cc2ccc(-c3ccccc3)cc2)c1	-2	-8	-5	5	10	14*	3
C=CCSC1=N/C(=C/c2ccsc2)C(=O)N1c1ccccc1	-4	48	6	4	9	14*	2
CCCn1c(NC(=O)c2ccc(C)cc2)nc2ccccc21	4	34	-2	11	2	4	x
Cc1ccc(Cl)cc1N1CCN(C(=S)NCCc2ccccc2)CC1	-2	-6	0	4	-4	13*	3
CCOc1ccc(/C=C/C(O)=C2/C(=O)N(C)C3(C)CC2c2ccccc2O3)cc1OC (stereo not drawn)	-1	15	7	10	-2	11*	2
Cc1ccc(-c2noc(CSc3nnc(CCc4ccccc4)n3-c3ccccc3)n2)cc1	1	-45	-1	5	-3	14*	2
CCc1ccc(-n2nc3ccc(NC(=S)NC(=O)c4cc(OC)c(OC)c(OC)c4)cc3n2)cc1	x	-41	x	7	x	x	x
CCCn1c(=O)c(C(=O)Nc2ccccc2C(=O)OCC)c(O)c2ccccc21	x	49	0	2	-1	16*	3
CCN1CCN(C(c2cc3cc(C)c(C)cc3[nH]c2=O)c2nnnn2Cc2ccccc2)CC1 (stereo not drawn)	x	-5	x	8	x	x	x
Cc1ccc(OCC(O)Cn2c3ccccc3c3ccccc32)cc1 (stereo not drawn)	-1	45	-2	6	9	12*	2
Cc1ccc(NC(=O)COc2ccc3c(C)cc(=O)oc3c2)c(C)c1	x	-29	x	11	x	x	x
COc1ccc(-c2cc(C(F)(F)F)nc(SCC(=O)Nc3ccc(F)cc3C)n2)cc1OC	x	-105	x	9	x	x	x
CCc1ccccc1N1CCN(S(=O)(=O)c2cc(OC)ccc2OC)CC1	1	20	2	-1	-12	13*	2
CCc1ccccc1NC(=O)/C(C#N)=C/c1ccc(Sc2ccccc2)o1	0	-29	-3	6	9	16*	2
Cc1c(NC(=O)CSc2ccc(Cl)cc2)c(=O)n(-c2ccccc2)n1C	-2	-12	3	1	1	0	x
CCOC(=O)c1sc2nc(C)nc(NCc3ccc(F)cc3)c2c1C	0	x	1	x	-3	x	x
COC(=O)c1ccc(OC)c(CSc2nnc(-c3ccc(C(C)(C)C)cc3)o2)c1	1	36	4	3	x	14*	4
COc1ccc(C(Cl)=C(c2ccc(OC)cc2)c2ccc(OC)cc2)cc1	-2	23	5	11	10	13*	6
CCc1ccc2nc(SCC(=O)Nc3cccc(C)c3C)c(C#N)cc2c1	x	39	x	31	x	x	x
O=C(NC1CC1)C1=C[C@H](c2csc3ccccc23)C[C@H](OCCCCO)O1	1	0	4	17	3	1	x
CCCCCOC(=O)C1C(c2ccccc2)C(C(=O)O)C1c1ccccc1 (stereo not drawn)	-3	46	-6	6	10	15*	3
Cc1ccc(-c2nc3ccc(Cl)cn3c2Cc2ccsc2)cc1	-2	x	-4	x	35	x	x
SMILES	PG9 binder	EP2 mod	Rev-erbA mod	EP2 antag	SKN-1 inh	RAM network inh	RAM efflux-def
CCC(C)COC(=O)C(C#N)c1nc2ccccc2nc1N1CCCCC1 (stereo not drawn)	2	26	8	5	9	18*	4
Cc1cc(-c2cc(N)c(=O)n(CC(=O)NCc3ccccc3)n2)c(C)o1	x	-32	x	9	x	x	x
COc1ccccc1-c1ccc(SCc2ccc([N+](=O)[O-])cc2)nn1	0	41	2	6	3	14*	3
O=[N+]([O-])c1cnccc1Nc1ccccc1	0	-2	1	10	21	0	x
COc1ccc(-c2ccc(=O)n(C3CCN(C(=O)Cc4cccs4)CC3)n2)cc1F	x	42	x	x	x	x	x
CCc1ccccc1NC(=S)N(Cc1ccco1)Cc1cc2ccc(C)cc2[nH]c1=O	x	37	x	10	x	x	x
O=C(CSc1nnnn1-c1ccc(F)cc1)Nc1nc(-c2cccs2)cs1	x	-34	x	14	x	x	x
CCCCOC(=O)c1ccc(NC(=O)/C=C/c2cccs2)cc1	-2	-14	3	4	37*	15*	6
Cc1cc(Br)ccc1SCC(=O)OCC(=O)NC1CCCC1	-3	3	3	9	1	17*	2
O=C(COc1cccc(F)c1)N1c2ccccc2Sc2ccccc21	x	47	x	9	13	15*	4
COc1nc(-c2ccccc2)ccc1-c1noc(COc2ccccc2)n1	-2	12	4	10	-9	13*	4
Cn1c(Cn2nnc3ccccc32)nnc1SCC(=O)N(C1CCCCC1)C1CCCCC1	x	32	x	10	x	x	x
CCOC(=O)c1c(NC(=O)CN2CCCc3ccccc32)sc(C)c1C	0	44	-1	3	5	14*	3
Cc1ccc(OCCn2cc(/C=C(\C#N)C(=O)NCC3CCCO3)c3ccccc32)cc1C (stereo not drawn)	-2	6	4	10	17	12*	6
CCSc1nnc2n(CC(=O)N(C(C)C)C(C)C)c3ccccc3n12	x	2	x	8	x	x	x
Cc1ccc(OCCn2cc(/C=C(\C#N)C(=O)NCC3CCCO3)c3ccccc32)cc1 (stereo not drawn)	-1	14	5	17	18	14*	6
Cc1ccc(S(=O)(=O)N2CCCC(C(=O)NCCCOC(C)C)C2)cc1 (stereo not drawn)	x	-13	x	5	x	x	x
CCCCOc1nc2ccccc2nc1C(C#N)C(=O)NC1CCCCC1 (stereo not drawn)	-2	5	-3	x	24	12*	9
COc1cccc(/C=C2\SC(=S)N(C(Cc3ccccc3)C(=O)O)C2=O)c1 (stereo not drawn)	-1	-2	-2	8	18	12*	1
Cn1c(=O)c(C(=O)c2ccccc2)nc2ccccc21	0	37	-1	16	2	3	x
CCc1c(C)nc2cc(-c3cc(OC)cc(OC)c3)nn2c1NCCCN(C)C	x	-91	x	10	x	x	x
